Laboratory results taken from PubChem BioAssay AID597 (National Center for Advancing Translational Sciences (NCATS), 2007).
Hit rate of the full screen: of about 68,000 compounds, about 60 (0.09%) were called active. Calls follow the shape of the dose curve; as a rule, active = well fitted curve in the direction sought with a large enough effect; inconclusive = small, poorly fitted or top-dose-only effect; inactive = flat fitted curve, though single readings scatter. A selection follows. Where a SMILES comes first, the peptide text is derived from it. The star is where a group is joined. Bz = O=C(c1ccccc1)*

experiment: qHTS Assay for Epigenetic Modulators; settings: mouse C127i GFP locus derepression, cytometry, 30 h; series mostly up to 46.1 µM; also: % of control where 0% means no effect
Description: NIH Molecular Libraries Screening Centers Network [MLSCN] NIH Chemical Genomics Center [NCGC] MLSCN Grant: 1 X01 MH079860-01 Assay Provider: Elisabeth D. Martinez, University of Texas SW Medical Center NCGC Assay Overview: The Locus Derepression assay detects the derepression of a GFP reporter that is stably integrated in a region of the genome of murine c127i mammary cells that is presumably silenced. GFP transcription in this construct is controlled by a CMV promoter, which normally is strong and constitutively active. However, this line was selected for lack of constitutive expression of the GFP protein. GFP production can be induced by incubating the cells with histone deacetylase or DNA methyltransferase inhibitors. Compounds that cause derepression of the locus to express GFP are identified by enumerating GFP positive cells using a laser-scanning microplate cytometer. For further details of this screen and follow-up characterization, see R.L. Johnson, W. Huang, A. Jadhav, C.P. Austin, J. Inglese, E.D. Martinez, A Quantitative High-Throughput Screen Identifies Potential Epigenetic Modulators of Gene Expression, Analytical Biochemistry (2008) 375(2):237-48.
NCGC Assay Protocol Summary: Two hundred and fifty cells in 5 uL per well were dispensed into black, clear-bottom 1536-well plates. Twenty-three nL compound was transferred to the assay plate and cells were incubated 30 hours at 37 C. Medium was removed, cells were washed two times with PBS, and GFP-positive cells were enumerated as fluorescent objects between the sizes of 20 to 120 um width and depth using an Acumen Explorer. Keywords: NIH Roadmap, MLSCN, MLI, MLSMR, qHTS, NCGC, qHTS, HDAC, DNMT, HAT, DNA methyltransferases, histone acetyl transferases, histone deacetylases

GFP derepression (activation), inactive:
Clc1ccc(C(c2ccc(Cl)cc2)n2cc[n+](C[C@@H](OCc3ccc(Cl)cc3Cl)c3ccc(Cl)cc3Cl)c2)cc1, C=CCSC1=C(C#N)C(c2cc(Br)c(O)c(OC)c2)CC(=O)N1 (stereo not drawn), CN(C)CCSS(=O)(=O)O 0.1% [at 9.22 µM], CC(NC(=O)CSc1nc2c(cc1C#N)CN(C)CC2)c1ccccc1 (stereo not drawn), CCNC(=O)CN(c1ccc(C)cc1)S(=O)(=O)c1ccc(SC)cc1, CC(=O)c1sc2nc(SCC(=O)N3CCCCC3)[nH]c(=O)c2c1C, Cn1cccc1C1(C(F)(F)F)NCCNC1=O (stereo not drawn), CCOC(=O)N1CCN(C(=O)c2nn(-c3ccc(C)cc3)c(=O)c3c2c2ccccc2n3C)CC1, COc1ccccc1CNC(=O)CCCNS(=O)(=O)c1cccc2nsnc12, O=C(c1ccc(O)cc1)c1ccc(C(=O)O)c(C(=O)O)c1, CCOC(=O)CNC(=O)CSc1nnnn1-c1cc(C)ccc1C, COc1ccc(S(=O)(=O)Nc2c(C)n(C)n(-c3ccccc3)c2=O)cc1, COc1ccc(C(C(O)C(=O)c2c[nH]c3ccccc23)N2CCN(c3ccccc3)CC2)cc1 (stereo not drawn), Cn1c(=O)[nH]c(=O)c2c1nc(N(CCO)Cc1ccccc1)n2Cc1ccccc1Cl, Cn1c(=O)cc(SCC(=O)N2CCN(C(=O)c3ccco3)CC2)c2ccccc21, COc1ccc(OC)c(CNC(=O)C2CCCN(c3nc4ccccc4o3)C2)c1 (stereo not drawn), Cn1cc(-c2nc3cnc(N4CCNCC4)nc3n(CCC#N)c2=O)c2ccccc21 7.6% [at 9.22 µM], CCOCCc1c(O)nc(SCC(=O)NCc2ccco2)[nH]c1=O, N#CC(C(N)=O)=C1CCC2(CC1)OCCCCO2, COC(=O)c1ccc(C2NC(=O)NC(C)=C2C(=O)N(C)C)cc1 (stereo not drawn), CCn1c2c(c3ccc(OC)cc31)CCCC2=O, COc1ccc(S(=O)(=O)NC(CC(=O)NCc2ccccc2OC)c2ccco2)cc1 (stereo not drawn), O=C(NC(Cc1ccccc1)C(=O)N1CCCC1C(=O)O)c1ccccc1 (stereo not drawn) (Bz-Phe-Pro-OH; configuration not given here), Cc1nc2cnc(Oc3cccc(Cl)c3)nc2n(C2CC2)c1=O -2.7% [at 9.22 µM], C[C@H]1O[C@@H](CC(=O)O)Cc2c1c(O)c1c(O)cc(-c3cc(=O)c4c(=O)c5c(c(=O)c=4c3=O)C[C@H](CC(=O)O)O[C@@H]5C)c(O)c1c2O 10.3% [at 9.22 µM], CNc1cc(-c2c(C)noc2C)ncn1 0% [at 9.22 µM], O=C(c1c(Cl)nc2sccn12)N1CCCc2ccccc21, Cc1ccc2[nH]c(=O)c(-c3nc4c(C)cccn4c3NCc3ccco3)cc2c1, COc1ccc(CNc2ncncc2-c2ccccc2C)c(OC)c1 0% [at 9.22 µM], CCOC(=O)c1[nH]c2ccccc2c1N=C(C)N(CC)CC, Fc1ccc(Cn2nnnc2C(c2cccs2)N2CCCCCC2)cc1 (stereo not drawn), COc1ccc2[nH]c(=O)c(CN(CC3CCCO3)C(=O)Nc3ccccc3)cc2c1 (stereo not drawn), COc1ccc2[nH]cc(CCNc3ncnc4ccc(-c5ccccc5CN(C)C)cc34)c2c1 -5.2% [at 9.22 µM]
